Laboratory results as given in the supplement of paper PMC12350171.
Structures can show the parent of a compound that is named as a salt.

These molecules were tested on Haemophilus parainfluenzae (assay: growth AUC normalised to DMSO control (fraction of control); higher = less growth inhibition, active = hit call of the paper). Settings: 20 µM;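 active = AUC significantly below DMSO controls by Student t-fit with adjusted P under 0.01; inactive = not significantly reduced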.
Summary of the method: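 After two anaerobic passages, pathogens were added at a starting OD578 of 0.01 to pre-reduced mGAM plates holding compound at 20 μM with 1% DMSO; hemin and NAD were supplemented for Haemophilus parainfluenzae. Sealed with breathable membranes, plates were read at OD578 hourly for 24 h, in three biological replicates. The trapezoidal rule, applied up to the exponential-to-stationary transition, gave the growth-curve AUC, which was normalised to DMSO controls on the same plate.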

Compound	growth AUC normalised to DMSO control
O=C1CN(/N=C/c2ccc(-c3ccc([N+](=O)[O-])cc3)o2)C(=O)N1 [Dantrolene sodium salt]	1.03 (inactive)
CC(C)NNC(=O)c1ccncc1 [Iproniazide phosphate]	1.04 (inactive)
N=C(N)N/N=C/c1c(Cl)cccc1Cl [Guanabenz acetate]	0.972 (inactive)
C[C@]12CC[C@@H]3c4ccc(O)cc4CC[C@H]3[C@@H]1C[C@@H](O)[C@@H]2O [Estriol]	1.02 (inactive)
CS(=O)(=O)Nc1ccc([N+](=O)[O-])cc1Oc1ccccc1 [Nimesulide]	0.982 (inactive)
CCc1cccc(CC)c1NC(=O)CN(CC(=O)O)CC(=O)O [Etifenin]	1.01 (inactive)
CC(=O)NS(=O)(=O)c1ccc(N)cc1 [Sulfacetamide sodic hydrate]	1.03 (inactive)
Clc1ccc(CSC(Cn2ccnc2)c2ccc(Cl)cc2Cl)cc1 (centres undefined) [Sulconazole nitrate]	1.08 (inactive)
Cc1onc(-c2ccccc2Cl)c1C(=O)N[C@@H]1C(=O)N2[C@@H]1SC(C)(C)[C@@H]2C(=O)O [Cloxacillin sodium salt]	0.914 (inactive)
Cc1cccc(C)c1OCC(C)N (centres undefined) [Mexiletine hydrochloride]	1.02 (inactive)
OCc1cc(C(O)CNCCCCCCOCCCCc2ccccc2)ccc1O (centres undefined) [Salmeterol]	0.962 (inactive)
CC(=O)O[C@]1(C(C)=O)CC[C@H]2[C@@H]3C=C(C)C4=CC(=O)CC[C@]4(C)[C@H]3CC[C@@]21C [Megestrol acetate]	1.06 (inactive)
COc1ccc2[nH]cc(CCNC(C)=O)c2c1 [Melatonin]	0.966 (inactive)
c1cnc(N2CCN(Cc3ccc4c(c3)OCO4)CC2)nc1 [Piribedil]	1.02 (inactive)
CC[C@@]1(O)C(=O)OCc2c1cc1n(c2=O)Cc2cc3c(CN(C)C)c(O)ccc3nc2-1 [Topotecan]	0.984 (inactive)
CN(N=O)C(=O)N[C@H]1C(O)O[C@H](CO)[C@@H](O)[C@@H]1O (mixture of isomers) [Streptozotocin]	0.172 (active)
CC(=O)c1ccc(S(=O)(=O)NC(=O)NC2CCCCC2)cc1 [Acetohexamide]	0.971 (inactive)
CC[N+](C)(CC)CCC[n+]1c(-c2ccccc2)c2cc(N)ccc2c2ccc(N)cc21 [Propidium iodide]	1.04 (inactive)
Cc1[nH]c(=O)c(C#N)cc1-c1ccncc1 [Milrinone]	0.987 (inactive)
CC(C(=O)O)c1ccc(N2Cc3ccccc3C2=O)cc1 (centres undefined) [Indoprofen]	1.02 (inactive)

Compound	growth AUC normalised to DMSO control
CC(C)NCC(O)c1ccc2ccccc2c1 (centres undefined) [Pronethalol hydrochloride]	1 (inactive)
CC(=O)OCC(=O)[C@@]1(O)CC[C@H]2[C@@H]3CCC4=CC(=O)CC[C@]4(C)[C@H]3[C@@H](O)C[C@@]21C [Cortisol acetate]	1.02 (inactive)
CCN(CC)CCc1nc(-c2ccccc2)no1 [Oxolamine citrate salt]	1.05 (inactive)
CN[C@@H]1[C@H](O)[C@H](NC)[C@H]2O[C@@]3(O)C(=O)C[C@@H](C)O[C@H]3O[C@@H]2[C@H]1O [Spectinomycin dihydrochloride]	0.117 (active)
CC(=O)c1ccc2c(c1)N(CCCN(C)C)c1ccccc1S2 [Acetopromazine maleate salt]	0.95 (inactive)
Nc1ccc(S(N)(=O)=O)cc1 [Sulfanilamide]	0.997 (inactive)
O=c1oc2ccccc2c(O)c1Cc1c(O)c2ccccc2oc1=O [Dicumarol]	1.31 (inactive)
Cc1cccn2c(=O)c(-c3nnn[nH]3)cnc12 [Pemirolast potassium]	0.933 (inactive)
O=C(O)COC(=O)Cc1ccccc1Nc1c(Cl)cccc1Cl [Aceclofenac]	1.01 (inactive)
CCCCC1C(=O)N(c2ccccc2)N(c2ccc(O)cc2)C1=O (centres undefined) [Oxyphenbutazone]	1.08 (inactive)
C#C[C@]1(O)CC[C@H]2[C@@H]3CCc4cc(O)ccc4[C@H]3CC[C@@]21C [Ethinylestradiol]	1.04 (inactive)
NS(=O)(=O)c1cc2c(cc1Cl)NC(CC1CCCC1)NS2(=O)=O (centres undefined) [Cyclopenthiazide]	0.982 (inactive)
O=C(O)CCc1nc(-c2ccccc2)c(-c2ccccc2)o1 [Oxaprozin]	1.08 (inactive)
O=C(N[C@H](CO)[C@H](O)c1ccc([N+](=O)[O-])cc1)C(Cl)Cl [Chloramphenicol]	0.0445 (active)
CCCSc1ccc2[nH]c(NC(=O)OC)nc2c1 [Albendazole]	1.08 (inactive)
O=C(CCCN1CC=C(n2c(=O)[nH]c3ccccc32)CC1)c1ccc(F)cc1 [Droperidol]	0.995 (inactive)
CCN1CCCC1CNC(=O)c1cc(S(=O)(=O)CC)c(N)cc1OC (centres undefined) [Amisulpride]	0.997 (inactive)
CCCCOc1ccc(CC(=O)NO)cc1 [Bufexamac]	1 (inactive)
Cc1cc(NC(=O)C2=C(O)c3ccccc3S(=O)(=O)N2C)no1 [Isoxicam]	0.991 (inactive)
